Compounds with a hit are over-represented: about 4.6% of the library has one in this group of screens.
tim23-1 inh: growth inhibitors of tim23-1 mutant yeast, primary screen, luminescence, uHTS. inhibition, % at 20 µM. 330,000 compounds, 1.3% hits. S. cerevisiae tim23-1 growth, BacTiter-Glo luminescence, 24 h;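 active means growth inhibition of the mutant yeast at or above 50%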;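 further: temperature-sensitive mutant grown at 25 °C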
TIM10 inh: growth inhibitors of isogenic TIM10 control yeast, primary screen, counter-screen for tim10-1 yeast inhibitor project, luminescence, uHTS. S. cerevisiae TIM10 strain growth, BacTiter-Glo luminescence, 24 h. inhibition, % at 10 µM. 330,000 compounds, 1.4% hits;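 active means inhibition of 40% or more at the single tested concentration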;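 further: wild-type TIM10 isogenic control strain grown at permissive 25 °C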
SKKanGAS inh: S. pyogenes SKKanGAS growth inhibitors in kanamycin, primary screen, streptokinase expression inhibitor project, SKKanGAS strain, BacTiter-Glo luminescence. 6 h. inhibition, % at 7.5 µM. 300,000 compounds, 1.3% hits. AID 1662, 2009;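 active means mean replicate score, as percent of positive control median, at least 50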;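 further: strain carries kanamycin resistance gene driven by streptokinase promoter and grows in 40 µg/ml kanamycin; loss of luminescence reflects streptokinase promoter inhibition or plain growth inhibition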
NLRP3 yeast inh: NALP3 inflammasome inhibitors in reconstituted yeast, primary screen, luminescence, uHTS | Yeast reconstituted NLRP3/ASC/caspase-1, beta-gal luminescence, 24 h | inhibition, % at 10 µM | 330,000 compounds, 0.39% hits | AID 2825, 2010;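 active means inhibition of 50% or more; inactive means inhibition below 50%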
PfHsp90 set2: growth inhibition of PfHsp90-expressing yeast, primary screen, antimalarial PfHsp90 inhibitor project, S. cerevisiae, BacTiter-Glo luminescence, single point, set 2. BacTiter-Glo ATP, 48 h; yeast lacking PDR1 and PDR3 efflux regulators. 310,000 compounds, 0.32% hits. inhibition, % at 9.4 µM;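 active means every replicate shows inhibition above about 80%, whatever the replicate mean, limit read from the data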
tim10-1 inh: growth inhibitors of tim10-1 mutant yeast, primary screen, luminescence, uHTS; S. cerevisiae tim10-1 ts strain growth, BacTiter-Glo, 24 h; inhibition, % at 20 µM; 330,000 compounds, 2.2% hits; AID 463190, 2010;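 active means inhibition of at least 40%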;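 further: mutant grown at 25 °C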
tim10-1 confirm: growth inhibitors of tim10-1 mutant yeast, confirmation, single concentration, luminescence, S. cerevisiae; shares compounds with tim10-1 inh; S. cerevisiae tim10-1 ts strain growth, BacTiter-Glo, 24 h; inhibition, % at 20 µM; 7,400 compounds, 56% hits; AID 463213, 2010;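 active means inhibition of yeast growth at or above a set limit in either of two repeat tests at 20 µM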;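 further: tim10-1 mutant grown at permissive 25 °C to find synthetic lethal compounds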
TIM10 conf: growth inhibitors of wild-type TIM10 yeast, confirmation, counter-screen for tim10-1 synthetic lethality project, single concentration, luminescence, S. cerevisiae. shares compounds with TIM10 inh. 4,600 compounds, 63% hits. S. cerevisiae tim10 strain growth, BacTiter-Glo luminescence, 24 h. inhibition, % at 10 µM;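 active means inhibition of yeast growth at or above a set limit in either of two replicates at 10 µM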; further: this counterscreen used the strain with wild-type TIM10
tim23-1 conf: tim23-1 mutant yeast growth inhibitors, confirmation, luminescence, single concentration; AID 463218, 2010; S. cerevisiae tim23-1 growth, BacTiter-Glo luminescence, 24 h; inhibition, % at 20 µM; 4,400 compounds, 83% hits; shares compounds with tim23-1 inh;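 active means inhibition above about 39% in either of two replicate wells at 20 µM, limit read from the data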;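 further: temperature-sensitive tim23-1 mutant grown at 25 °C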
Large screens that a line does not name were inactive (follow-up assays come after a bar, where shown).

COc1ccc([N+](=O)[O-])c(S(=O)(=O)c2ccccc2)n1	tim23-1 inh 76.8, tim10-1 inh 49.6 (no result: PfHsp90 set2) | tim10-1 confirm 46.5 | tim23-1 conf 47.0
Oc1c(Cl)cc(Cl)cc1C=Nc1ccc2c(c1)OCCO2	tim23-1 inh 77, TIM10 inh 47, tim10-1 inh 46 (no result: PfHsp90 set2) | tim10-1 confirm inactive | TIM10 conf 32 | tim23-1 conf 81
COc1ccc(NC(=O)CSc2nnc(C)s2)cc1S(=O)(=O)N1CCOCC1	none (no result: SKKanGAS inh)
O=C(NCCS(=O)(=O)N1CCN(c2ccccc2)CC1)c1cccs1	none
O=C(Oc1ccc(C(=S)N2CCOCC2)cc1)c1ccc([N+](=O)[O-])cc1[N+](=O)[O-]	none
Cc1ccc(NC(=O)C/C(N)=N/OC(=O)c2ccccc2)cc1	tim23-1 inh 50.9, TIM10 inh 68.8, tim10-1 inh 54.9 | tim10-1 confirm 76.2 | TIM10 conf 80.3 | tim23-1 conf 74.8
Cc1ccc(N2C(=O)C(Cc3ccc(O)cc3)NC2=S)cc1C (stereo not given)	none
O=Cc1c[nH]c2cccc(OCc3ccccc3)c12	tim23-1 inh 54, tim10-1 inh 59 (no result: SKKanGAS inh) | tim10-1 confirm 30 | tim23-1 conf inactive
CC(=O)Nc1ccc(N2C(=O)c3cccc(NC(C)=O)c3C2=O)cc1	none
COc1cc(/C=N/NC(=S)NC2CC3CCC2C3)ccc1O (stereo not given)	tim23-1 inh 67.9, TIM10 inh 49.0, tim10-1 inh 42.3 | tim10-1 confirm inactive | TIM10 conf 43.0 | tim23-1 conf 51.5
Cn1ccsc1=NC(=O)c1ccc([N+](=O)[O-])o1	tim23-1 inh 57.2, tim10-1 inh 50.1 | tim10-1 confirm inactive | tim23-1 conf 57.5
COc1cccc(COC(=O)C2CCN(S(=O)(=O)c3ccc(F)cc3)CC2)c1OC	none (no result: SKKanGAS inh, PfHsp90 set2)
COc1ccc(/C=C2\CCc3ccccc3C2=O)cc1O	tim23-1 inh 65, TIM10 inh 45, tim10-1 inh 54 | tim10-1 confirm 41 | TIM10 conf 42 | tim23-1 conf 59
Cc1cc(C(F)(F)F)c2sc(N)nc2n1	none
O=[N+]([O-])c1ccc(Nc2nc(N/N=C/c3cccc(F)c3)nc(N3CCCC3)n2)cc1	none
CCN(CC)c1ccc(/C=C/c2ccc3ccc(OC)cc3[n+]2CC)cc1	tim23-1 inh 68, tim10-1 inh 73 | tim10-1 confirm 68 | tim23-1 conf 58
CC(C)(C)c1ccc(CN2N=Nc3ccccc3S2(=O)=O)cc1	tim23-1 inh 62.8, TIM10 inh 59.7, tim10-1 inh 71.6 | tim10-1 confirm 64.3 | TIM10 conf inactive | tim23-1 conf inactive
Cc1cc(NC(=O)c2cc(-c3ccncc3)nc3ccccc23)ccc1Br	none (no result: SKKanGAS inh)
Clc1ncnc2scc(C3COc4ccccc4O3)c12 (stereo not given)	tim23-1 inh 51.5, tim10-1 inh 52.7 | tim10-1 confirm inactive | tim23-1 conf inactive
O=C(COC(=O)c1cccs1)NCC1CCCCC1	none
Nc1ccnc(=O)[nH]1	none
COc1ccc(NS(=O)(=O)c2ccc(N3C(=O)CCC3=O)cc2)cc1	none
C#Cc1cccc(NC(=O)c2ccc(Cl)cc2Cl)c1	tim23-1 inh 68.0, TIM10 inh 58.5, tim10-1 inh 53.5 | tim10-1 confirm 42.5 | TIM10 conf 52.2 | tim23-1 conf 61.2
Cc1csc(=O)n1CCC(=O)OCC(=O)Nc1cc([N+](=O)[O-])ccc1Cl	none (no result: PfHsp90 set2)
N/C(=N\OC(=O)CCC1CCCCC1)c1ccc([N+](=O)[O-])cc1	tim23-1 inh 66.8, TIM10 inh 59.6, tim10-1 inh 83.0 (no result: PfHsp90 set2) | tim10-1 confirm 79.0 | TIM10 conf 51.0 | tim23-1 conf 70.3
NC(=O)c1ccc(NS(=O)(=O)c2ccc(Br)s2)cc1	none (no result: SKKanGAS inh)
C/C(=N/OC(=O)C1CC12CCC2)c1ccc(Br)cc1 (stereo not given)	none
O=c1c2cc(Cl)ccc2nc(-c2ccccc2)n1O	tim23-1 inh 59.5, tim10-1 inh 48.2 | tim10-1 confirm inactive | tim23-1 conf 63.7
O=C(NNC(=O)c1ccccc1C(=O)O)c1ccc(S(=O)(=O)N2CCCCC2)cc1	none
CNC(=S)/N=C/NOCc1ccc(Cl)cc1Cl	tim23-1 inh 58.3, TIM10 inh 50.7, tim10-1 inh 65.8 | tim10-1 confirm 46.8 | TIM10 conf 61.7 | tim23-1 conf 66.5
Cc1ccc(N2C(=O)CC(Sc3ncn[nH]3)C2=O)cc1C (stereo not given)	tim23-1 inh 77, TIM10 inh 56, tim10-1 inh 47 | tim10-1 confirm 53 | TIM10 conf 55 | tim23-1 conf 49
CCn1c(=O)c(C(=O)NCc2ccc(Cl)cc2)c(O)c2ccccc21	none
CCOC(=O)[C@@H]1[C@H]2COc3cc(OC)ccc3[C@H]2N2C(=O)N(c3ccc(C(F)(F)F)cc3)C(=O)[C@]12C	tim23-1 inh 83.8, TIM10 inh 75.0, tim10-1 inh 77.0 (no result: SKKanGAS inh) | tim10-1 confirm 84.2 | TIM10 conf 73.5 | tim23-1 conf 86.5
O=C(Oc1c(Cl)cc(Cl)c2cccnc12)N1CCCCC1	none
COc1cc(C=c2c3ccccc3n3c2cc(-c2ccccc2)[n+]3C)cc(OC)c1OC	none (no result: tim23-1 inh, TIM10 inh, SKKanGAS inh, NLRP3 yeast inh, tim10-1 inh)
COc1cc2nc(N(CCCN(C)C)C(=O)c3ccc(S(=O)(=O)N4CCc5ccccc54)cc3)sc2cc1OC	none
S=C(NCc1ccccn1)Nc1ccccc1	none
CC1CCCCN1S(=O)(=O)c1ccc(NC(=O)c2cccs2)cc1 (stereo not given)	tim23-1 inh 54.3, TIM10 inh 50.8, tim10-1 inh 53.7 | tim10-1 confirm 47.5 | TIM10 conf 52.0 | tim23-1 conf 70.8
C/C(CC(=O)Nc1ccc(C)c(Cl)c1)=N\NC(=O)Cc1ccccc1	none

Screening data (PubChem BioAssay)
